This is a sample that favours compounds with a hit; in the whole collection about 19% have one here.
IL1B secr inh: qHTS for Inhibitors of Inflammasome Signaling: IL-1-beta AlphaLISA Primary Screen; 4.7% of 360,000 active; activity change, % at 57.5 µM; THP-1 LPS/ATP IL-1B secretion, AlphaLISA, 16 h; active compounds read low; in the data active = activity change below about -50%; inconclusive = mostly about -30% to -49%
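THP-1 cells pretreated 1 hr with compounds (up to 57.5 uM final), then stimulated with LPS (250 ng/mL final) plus ATP (1.25 mM final); secreted IL-1B measured by AlphaLISA after 16 hr, decreased signal indicating inhibition.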
TDP1 cell CPT: qHTS for Inhibitors of human tyrosyl-DNA phosphodiesterase 1 (TDP1): qHTS in cells in presence of CPT; AID 686979, 2013; 12% of 420,000 active; Potency, µM (top dose mostly 46.2 µM), inactives show top-dose activity change, negative = growth inhibition, hits mostly inhibitors; chicken DT40 Tdp1-/-;hTDP1 cells + 20 nM CPT, ATP luminescence, 48 h; also: potency is read from the fitted curve at half-maximal effect; nearly all actives have a fitted effect of over 55% in size
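Cell growth measured by CellTiter-Glo luminescence after a minimum 48 h, 37 C compound exposure with 20 nM CPT in Tdp1-knockout DT40 cells stably expressing hTDP1, seeded 400/well; qHTS titration format.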
HT1080 IDH1KD tx: qHTS for induction of synthetic lethality in tumor cells producing 2HG: qHTS for the HT-1080-IDH1KD cell line. AID 686971, 2013. Potency, µM (series often up to 46.1 µM), for the others: at the highest dose activity, negative = toxicity, most hits filed as cytotoxic. HT-1080 IDH1 knockdown viability, ATP luminescence, 48 h. 2% of 360,000 active;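 also: potency is read from the fitted curve at half-maximal effect; 0% = DMSO wells and -100% = cell-free medium wells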
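Using the IDH1-knockdown HT-1080 line run in the same batch and compound series as the NT line, viability after 48 h at 37 °C was determined by CellTiter-Glo luminescence and expressed as % activity.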
DT40 TDP1 no CPT: qHTS for Inhibitors of human tyrosyl-DNA phosphodiesterase 1 (TDP1): qHTS in cells in absence of CPT. DT40 Tdp1-/- hTDP1 cells, no CPT, ATP luminescence, 48 h. Potency, µM (titrated, usually from 46.2 µM), inactives show at the top dose activity change, negative = growth inhibition, usual class: inhibitors. 15% of 420,000 active. AID 686978, 2013; also: potency is read from the fitted curve at half-maximal effect; nearly all actives have a fitted effect of over 55% in size
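Camptothecin absent (DMSO only). Human TDP1-complemented DT40 knockout cells, 400 cells/well, 37 °C for minimum 48 hr; ATP measured via CellTiter-Glo, 30 min dark incubation, luminescence.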
HT1080NT lethal: qHTS for induction of synthetic lethality in tumor cells producing 2HG: qHTS for the HT-1080-NT fibrosarcoma cell line; HT-1080-NT fibrosarcoma viability, CellTiter-Glo ATP luminescence, 48 h; Potency, µM (doses to about 46.1 µM), without a hit: at the highest dose activity, negative = less viability, actives largely listed as cytotoxic; 1.6% of 360,000 active; AID 686970, 2013;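 also: NT is the 2HG producing partner of a matched IDH1 knockdown line; potency is read from the fitted curve at half-maximal effect; 0% = DMSO-treated cells and -100% = media-only wells without cells; nearly all actives have a fitted effect of over 55% in size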
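HT-1080-NT fibrosarcoma cells (2HG-overproducing), 750 cells/well in RPMI with 5% FBS, dosed after 2 h and incubated 48 h at 37C. CellTiter-Glo luminescence normalized to DMSO and no-cell wells; concentration-response curves fitted and classed.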
An asterisk follows results filed as active; u = inconclusive; x = not tested or not shown; ! = not confirmed by another sample. Unless noted, calls follow the shape of the dose curve; as a rule, active = well fitted curve in the direction sought with a large enough effect; inconclusive = small, poorly fitted or top-dose-only effect, or another doubt; inactive = no such curve, though single readings can be large; an effect the other way counts as inactive or inconclusive. Unless noted, % is scaled to controls: 0 for no effect and ±100 for the full control effect.

SMILES	IL1B secr inh	TDP1 cell CPT	HT1080 IDH1KD tx	DT40 TDP1 no CPT	HT1080NT lethal
CC(=O)N1c2ccc(S(=O)(=O)NCC3CCC(C(=O)Nc4cccc(C)c4)CC3)cc2CC1C (stereo not drawn)	x	16.4µM*	x	14.6µM*	x
N#CC1C(=N)Cc2ccccc2-c2ccccc21 (stereo not drawn)	-16.6	u	16.4µM*	20.6µM*	11.6µM*
CCCCNC(=O)C[C@@H]1C[C@@]2(C(=O)OC)CCCCC=C2N(Cc2ccco2)C1=O	24.9	u	5.8%	u	4.4%
O=c1c(-c2cccc(Cl)c2)nc2cncnc2n1C1CC1	x	3.6%	x	2.1%	x
CC(C)[C@H](NC(=O)N1CCn2c1nc1ccccc12)C(=O)NC1CCCCC1	6.5	-17.0%	-7.8%	2.7%	-4.2%
O=C(OC(C(=O)NCc1ccc2c(c1)OCO2)c1ccc(Cl)cc1)c1ccco1 (stereo not drawn)	8.5	-1.7%	2.0%	-3.6%	-2.4%
O=C(OCC(=O)N1CCN(S(=O)(=O)c2ccccc2)CC1)c1ccc([N+](=O)[O-])o1	-10.8	-27.9%	10.6%	-16.6%	2.0%
COC(=O)c1ccc([C@H]2Nc3ccc(S(=O)(=O)Nc4ccc(F)cc4)cc3[C@H]3C=CC[C@H]32)cc1	x	3.66µM*	x	3.26µM*	x
Cc1cc[n+]2cc(-c3cccc([N+](=O)[O-])c3)c(-c3cccc([N+](=O)[O-])c3)cc2c1	-10.0	-1.9%	3.5%	2.7%	0.6%
CCCCCCCCC(=O)Nc1cc(C)ccc1OC	-7.0	-16.5%	4.9%	u	10.0%
COC(=O)c1cccc(NC(=O)CSc2nnc(C)n2C)c1	7.6	4.9%	14.2%	4.6%	19.2%
CCCN1CCN(S(=O)(=O)c2ccc3c(c2)OCCO3)CC1	0.0	-9.5%	-1.7%	-28.8%	19.0%
O=C1/C(=C/c2ccc([N+](=O)[O-])cc2)C=C(c2ccccc2)N1c1ccccc1	-0.3	u	-10.4%	u	-3.5%
CCCCN(C)C(=O)c1sc(=O)n(Cc2ccc(Cl)c(Cl)c2)c1C	0.0	u	-16.0%	20.6µM*	-2.5%
COc1cc(Cl)c(C)cc1NC(=O)CCCN1C(=O)C(c2ccccc2)Oc2cccnc21 (stereo not drawn)	x	25.9µM*	x	20.6µM*	x
O=C(NCc1ccccc1)C(c1ccncc1)n1c(=O)c(-c2cc3ccccc3[nH]2)nc2ccccc21 (stereo not drawn)	-29.4	u	u	u	u
O=[N+]([O-])c1ccc(-c2c(-c3ccccc3)ncc3cc(F)ccc23)cc1	22.8	14.6µM*	-28.0%	18.4µM*	u
Cc1cccc(CNC(=O)c2cnc3sc(N4CCOCC4)nn3c2=O)c1	x	-11.5%	x	-19.9%	x
O=C(CCC1CCCC1)Nc1nnc(-c2ccc3c(c2)OCO3)s1	8.0	u	0.6%	u	-0.3%
Cc1ccc2[nH]c3c(c2c1)CCc1cn[nH]c1-3	-13.0	u	u	23.1µM*	u
O=c1c2ccccc2nc2c3ccccc3c3nncn3n12	-7.7	7.31µM*	-0.7%	5.17µM*	7.2%
N#Cc1ccccc1CSc1ccc(-c2nc3ccccc3[nH]2)cn1	-70.5*	u	0.0%	u	20.3%
O=c1cc(-c2ccc(O)cc2)oc2cc(O)cc(O)c12	-89.4*	u	u	5.17µM*!	u
Cc1ccc(OCCn2cc(C(=S)N3CCCC3)c3ccccc32)cc1C	-15.0	8.2µM*	7.31µM*	4.11µM*	u
CC(=O)c1cccc(NC(=O)Cc2coc3cc4c(cc23)CCC4)c1	5.8	u	-18.0%	6.51µM*	-17.8%
SMILES	IL1B secr inh	TDP1 cell CPT	HT1080 IDH1KD tx	DT40 TDP1 no CPT	HT1080NT lethal
Cc1ccsc1C(=O)N(c1nc2ccccc2s1)c1c(C)cccc1C	-0.8	u	11.7%	23.1µM*	14.1%
CC(C)(C)C(=O)[C@@H]1[C@@H]2C(=O)N(c3ccc4c(c3)OCCO4)C(=O)[C@@H]2C2c3ccccc3C=CN21 (stereo partly drawn)	-5.2	u	2.2%	23.1µM*	-1.0%
CCCCN(CC)S(=O)(=O)c1ccc(C(=O)N=c2sc3cc(NC(C)=O)ccc3n2C)cc1	-6.5	8.2µM*	23.2%	16.4µM*	12.8%
CCc1nc2c(OCc3ccc(Cl)cc3)cccn2c1N(C)C(=O)c1ccc(C)cc1	u	18.4µM*	-24.7%	18.4µM*	u
CC1CCN(CCCNC(=O)c2ccc3c(=O)n(Cc4ccc(Cl)cc4)c(=S)[nH]c3c2)CC1	x	u	-8.9%	u	-8.0%
CCC(C)NC(=O)CSc1nc2c(sc(=S)n2Cc2ccco2)c(=O)n1-c1ccccc1 (stereo not drawn)	1.8	-20.8%	-10.9%	u	-7.0%
O=C(CSc1nc2ccccc2c(=O)n1CCCO)Nc1ccc2c(c1)OCCO2	-17.6	-21.2%	-24.0%	-29.1%	-18.8%
CCOC(=O)C1(Cc2ccccc2C)CCCN(C(=O)CSC)C1 (stereo not drawn)	12.0	u	5.5%	u	-1.3%
Cc1cccc(N(C)C(=O)c2cc(S(=O)(=O)N3CCCC3)cn2C)c1	-9.2	-0.4%	5.9%	-26.6%	0.0%
O=C(Cn1c(=O)c2cccn2c2cccnc21)NCc1cccc(F)c1	x	-24.6%	x	-29.4%	x
CC1CCn2c(nc3cc(C(=O)NCc4ccc(OC(C)C)cc4)ccc32)C1 (stereo not drawn)	x	u	x	23.1µM*	x
COc1ccc(OCc2n(CC(=O)OC3CC(C)CCC3C(C)C)c3ccccc3[n+]2C)cc1 (stereo not drawn)	-57.5*	3.26µM*	5.8µM*	2.31µM*	5.8µM*
Cn1c(=O)c(C(=O)CCl)c(N)n(CC2CC2)c1=O	u	23.1µM*	2.8%	18.4µM*	4.6%
COc1ccccc1/C=C/C(=O)c1ccccc1	-18.4	u	-21.9%	13µM*	-18.3%
Cc1cccc(C(=O)Nc2ccc(OCc3cc(=O)n4ccc(C)cc4n3)cc2)c1	x	-9.0%	x	-9.8%	x
CC1(C)Cc2c(sc3c2C(=O)N(c2ccccc2)C2=NCCN23)CS1	-18.9	0.8%	-0.6%	-19.9%	-1.7%
COc1ccc(NC(=O)CSc2nc3[nH]c(=O)cc(O)c3s2)c(OC)c1	8.6	1.7%	5.8%	-9.7%	5.4%
COc1ccc(-c2ccnc(SCC(=O)c3ccc(Cl)cc3)n2)cc1	-7.7	-25.9%	8.4%	u	2.2%
O=C(Nc1ccc2c(c1)CCC2)c1ccc(F)c(S(=O)(=O)N2CCOCC2)c1	2.6	u	-14.8%	23.1µM*	-0.9%

Compound activity (PubChem)
